# According to PubChem BioAssay (NCATS):
# Where “and” joins values, the source holds several entries; their conditions need not be identical. Equal values may be shown once. Records with an inconclusive call do not appear. Calls of active or inactive are those of the source. Calls follow the shape of the dose curve; as a rule, active = well fitted inhibition curve with a large enough effect; inconclusive = small, poorly fitted or top-dose-only effect; inactive = flat fitted curve, though single readings scatter.
# Test system: HaCat
# Experiment: Cytotoxic Profiling of Annotated Libraries Using Quantitative High-Throughput Screening (AID 1296008); also: nearly all actives have a fitted effect of over 60% in size
# Settings: Five cell lines viability, CellTiter-Glo ATP luminescence, 48-72 h; max response: hits give low values
# How it was run: (§1)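 Compounds were pin-transferred onto cells and incubated 48 or 72 hr at 37 degree Celsius, 95% humidity. CellTiter-Glo was added, plates sat 10 min at room temperature, then ATP-coupled luminescence was imaged as the viability read-out.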
# % is scaled to controls: 0 for no effect and ±100 for the full control effect; potency is read from the fitted curve at half-maximal effect.
SMILES,outcome,max response,Potency
Nc1ccc(O)c(C(=O)O)c1,inactive,–,–
CC(C(=O)O)c1ccc(C(=O)c2ccccc2)s1 (stereo not drawn),inactive,–,–
CC(C)(C)c1nnc(NS(=O)(=O)c2ccc(N)cc2)s1,inactive,–,–
CN(C)CCn1nnnc1SCC1=C(C(=O)O)N2C(=O)[C@@H](NC(=O)Cc3csc(N)n3)[C@H]2SC1,inactive,–,–
c1ccc2sc(SSc3nc4ccccc4s3)nc2c1,–,-2.36% (inactive),–
COC(=O)Nc1nc2ccc(C(=O)C3CC3)cc2[nH]1,inactive,–,–
[O-][n+]1ccccc1SSc1cccc[n+]1[O-],–,–,731 nM (active)
Nc1ccc(C(=O)O)c(O)c1,inactive,–,–
Cc1c(Nc2ncccc2C(=O)O)cccc1C(F)(F)F,–,1.65% (inactive),–
CN1[C@@H]2CC[C@H]1CC(OC(c1ccccc1)c1ccccc1)C2 (stereo partly drawn),inactive,–,–
O=[N+]([O-])c1ccc(CNc2nc(NCc3cccc(C(F)(F)F)c3)nc3nc[nH]c23)cc1,–,0.807% (inactive),–
O=C(O)[C@H](CC(=O)N1C[C@H]2CCCC[C@H]2C1)Cc1ccccc1,–,-9.54% (inactive),–
CO[C@@]1(NC(=O)Cc2cccs2)C(=O)N2C(C(=O)O)=C(COC(N)=O)CS[C@@H]21,inactive,–,–
Nc1ccc([N+](=O)[O-])cc1O,–,4.66% (inactive),–
O=C(O)Cc1ccc2c(c1)C(=O)c1ccccc1CO2,–,4.48% (inactive),–
COc1ccnc2c1CCCCC2S(=O)c1nc2ccccc2[nH]1 (stereo not drawn),inactive,–,–
CCCCCCCCCCCCOCCO,–,-12.4% (inactive),–

SMILES,outcome,max response,Potency
CCCSc1ccc2nc(NC(=O)OC)[nH]c2c1,–,-6.26% (inactive),–
O=C(/C=C/c1ccccc1)NCCO,–,-18% (inactive),–
CC1(C)S[C@@H]2[C@H](NC(=O)[C@H](NC(=O)N3CCN(S(C)(=O)=O)C3=O)c3ccccc3)C(=O)N2[C@H]1C(=O)O,inactive,–,–
O=C(CCN1CCN(CCO)CC1)N1c2ccccc2Sc2ccc(C(F)(F)F)cc21,–,-4.28% (inactive),–
CCOc1ccc2nc(S(N)(=O)=O)sc2c1,–,-4.97% (inactive),–
O=C(Nc1ccc(C(=O)O)c(O)c1)c1ccccc1,inactive,–,–
CCCCCCCC/C=C/C(=O)O,inactive,–,–
CN1[C@@H]2CC[C@H]1CC(OC(=O)C(CO)c1ccccc1)C2 (stereo partly drawn),–,-9.85% (inactive),–
CC(=O)SCC(CC(=O)c1ccc(C)cc1)C(=O)O (stereo not drawn),–,-9.14% (inactive),–
COC(=O)[C@H]1[C@H]2C[C@@H]3c4[nH]c5cc(OC)ccc5c4CCN3C[C@H]2C[C@@H](OC(=O)/C=C/c2cc(OC)c(OC)c(OC)c2)[C@@H]1OC,inactive,–,–
C[N+]1(C)[C@@H]2CC(OC(=O)[C@H](CO)c3ccccc3)C[C@H]1[C@@H]1O[C@@H]12 (stereo partly drawn),inactive,–,–
COc1cc(/C=C/C(=O)N2CCN(CC(=O)N3CCCC3)CC2)cc(OC)c1OC,inactive,–,–
Cc1ccc2c(n1)Oc1ccc(C(C)C(=O)OCC(=O)N(C)C)cc1C2 (stereo not drawn),–,0.244% (inactive),–
CCCCCCCCCCCCCCCC(=O)OC(C)C,–,-20.5% (inactive),–
COc1cccc2c1C(=O)c1c(O)c3c(c(O)c1C2=O)C[C@@](O)(C(=O)CO)C[C@@H]3O[C@H]1C[C@H](N)[C@H](O[C@@H]2CCCCO2)[C@H](C)O1,–,–,53.1 nM (active)
CCNc1nc2c(ncn2[C@H]2C[C@H](O)[C@@H](CO)O2)c(=O)[nH]1,–,-28.7% (inactive),–

# Test system: NIH3T3
# Experiment: as above
# Settings: Five cell lines viability, CellTiter-Glo ATP luminescence, 48-72 h; max response: hits give low values
# How it was run: as §1
SMILES,outcome,max response,Potency
Nc1ccc(O)c(C(=O)O)c1,inactive,–,–
CC(C)(C)c1nnc(NS(=O)(=O)c2ccc(N)cc2)s1,–,-3.74% (inactive),–
CN(C)CCn1nnnc1SCC1=C(C(=O)O)N2C(=O)[C@@H](NC(=O)Cc3csc(N)n3)[C@H]2SC1,inactive,–,–
c1ccc2sc(SSc3nc4ccccc4s3)nc2c1,–,3.25% (inactive),–
[O-][n+]1ccccc1SSc1cccc[n+]1[O-],–,–,164 nM (active)
Nc1ccc(C(=O)O)c(O)c1,inactive,–,–
Cc1c(Nc2ncccc2C(=O)O)cccc1C(F)(F)F,–,-21.5% (inactive),–
CN1[C@@H]2CC[C@H]1CC(OC(c1ccccc1)c1ccccc1)C2 (stereo partly drawn),–,-0.104% (inactive),–
O=[N+]([O-])c1ccc(CNc2nc(NCc3cccc(C(F)(F)F)c3)nc3nc[nH]c23)cc1,inactive,–,–
O=C(O)[C@H](CC(=O)N1C[C@H]2CCCC[C@H]2C1)Cc1ccccc1,–,3.24% (inactive),–
CO[C@@]1(NC(=O)Cc2cccs2)C(=O)N2C(C(=O)O)=C(COC(N)=O)CS[C@@H]21,inactive,–,–
O=C(O)Cc1ccc2c(c1)C(=O)c1ccccc1CO2,inactive,–,–
COc1ccnc2c1CCCCC2S(=O)c1nc2ccccc2[nH]1 (stereo not drawn),–,-4.2% (inactive),–
CCCCCCCCCCCCOCCO,–,1.59% (inactive),–
CCCSc1ccc2nc(NC(=O)OC)[nH]c2c1,–,–,1880 nM (active)
O=C(/C=C/c1ccccc1)NCCO,–,3.14% (inactive),–
CC1(C)S[C@@H]2[C@H](NC(=O)[C@H](NC(=O)N3CCN(S(C)(=O)=O)C3=O)c3ccccc3)C(=O)N2[C@H]1C(=O)O,inactive,–,–
O=C(CCN1CCN(CCO)CC1)N1c2ccccc2Sc2ccc(C(F)(F)F)cc21,–,1.15% (inactive),–
CCOc1ccc2nc(S(N)(=O)=O)sc2c1,inactive,–,–
O=C(Nc1ccc(C(=O)O)c(O)c1)c1ccccc1,–,-1.76% (inactive),–
CCCCCCCC/C=C/C(=O)O,–,2.83% (inactive),–
CN1[C@@H]2CC[C@H]1CC(OC(=O)C(CO)c1ccccc1)C2 (stereo partly drawn),–,3.27% (inactive),–
CC(=O)SCC(CC(=O)c1ccc(C)cc1)C(=O)O (stereo not drawn),–,-1.54% (inactive),–
COC(=O)[C@H]1[C@H]2C[C@@H]3c4[nH]c5cc(OC)ccc5c4CCN3C[C@H]2C[C@@H](OC(=O)/C=C/c2cc(OC)c(OC)c(OC)c2)[C@@H]1OC,inactive,–,–
C[N+]1(C)[C@@H]2CC(OC(=O)[C@H](CO)c3ccccc3)C[C@H]1[C@@H]1O[C@@H]12 (stereo partly drawn),–,4.27% (inactive),–
COc1cc(/C=C/C(=O)N2CCN(CC(=O)N3CCCC3)CC2)cc(OC)c1OC,inactive,–,–
Cc1ccc2c(n1)Oc1ccc(C(C)C(=O)OCC(=O)N(C)C)cc1C2 (stereo not drawn),–,-8.07% (inactive) and -9.75% (inactive),–
CCCCCCCCCCCCCCCC(=O)OC(C)C,inactive,–,–
COc1cccc2c1C(=O)c1c(O)c3c(c(O)c1C2=O)C[C@@](O)(C(=O)CO)C[C@@H]3O[C@H]1C[C@H](N)[C@H](O[C@@H]2CCCCO2)[C@H](C)O1,–,–,188 nM (active)
CCNc1nc2c(ncn2[C@H]2C[C@H](O)[C@@H](CO)O2)c(=O)[nH]1,inactive,–,–
